{"source": "paper PMC4336329", "about": "(PLoS ONE, 2015)", "note": "The campaign covered roughly 310,000 compounds. About 14,000 (4.5%) showed an effect of 50% or more. The effect is printed as a negative number. The entries come from a sample that favours strong results as a whole.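 Note: peak tail current of the secondary pulse compared with the same well before compound.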", "data": [{"target": "human ether-à-go-go-related gene (hERG) potassium channel (human, UniProt Q12809)", "sequence (Q12809 whole entry, looked up)": "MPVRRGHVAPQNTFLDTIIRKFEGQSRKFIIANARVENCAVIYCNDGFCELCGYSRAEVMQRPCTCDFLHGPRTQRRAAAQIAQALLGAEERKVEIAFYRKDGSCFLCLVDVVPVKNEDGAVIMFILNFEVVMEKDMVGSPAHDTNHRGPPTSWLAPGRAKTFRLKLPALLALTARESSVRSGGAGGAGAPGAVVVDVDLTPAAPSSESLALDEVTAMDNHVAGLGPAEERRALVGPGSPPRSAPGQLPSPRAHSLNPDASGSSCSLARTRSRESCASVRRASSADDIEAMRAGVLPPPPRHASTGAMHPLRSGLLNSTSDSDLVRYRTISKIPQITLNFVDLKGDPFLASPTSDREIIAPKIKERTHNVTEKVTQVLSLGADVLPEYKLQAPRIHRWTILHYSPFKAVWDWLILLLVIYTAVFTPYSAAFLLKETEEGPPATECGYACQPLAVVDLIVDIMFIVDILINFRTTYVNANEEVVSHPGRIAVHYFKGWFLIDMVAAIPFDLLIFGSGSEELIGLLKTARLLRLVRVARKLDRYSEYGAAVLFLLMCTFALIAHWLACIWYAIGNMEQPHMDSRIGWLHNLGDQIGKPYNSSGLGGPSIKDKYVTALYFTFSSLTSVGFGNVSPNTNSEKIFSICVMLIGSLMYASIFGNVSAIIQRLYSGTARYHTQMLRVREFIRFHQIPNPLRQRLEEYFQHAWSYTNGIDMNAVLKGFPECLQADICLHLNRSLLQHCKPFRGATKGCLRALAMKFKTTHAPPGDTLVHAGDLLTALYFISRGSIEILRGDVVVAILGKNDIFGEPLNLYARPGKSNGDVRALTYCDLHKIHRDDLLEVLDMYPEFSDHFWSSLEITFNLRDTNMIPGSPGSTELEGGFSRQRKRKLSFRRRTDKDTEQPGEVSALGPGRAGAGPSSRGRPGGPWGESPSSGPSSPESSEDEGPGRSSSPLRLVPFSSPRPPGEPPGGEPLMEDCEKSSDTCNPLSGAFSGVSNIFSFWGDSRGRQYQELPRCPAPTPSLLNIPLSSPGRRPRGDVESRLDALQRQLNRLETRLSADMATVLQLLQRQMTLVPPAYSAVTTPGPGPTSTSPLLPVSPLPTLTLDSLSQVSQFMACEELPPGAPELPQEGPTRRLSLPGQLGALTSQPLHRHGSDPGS", "experiment": "primary screen, population patch clamp on CHO cells stably expressing hERG; higher = less effect of the substance", "units": {"hERG current change (%, negative = inhibition) at 10uM": "%"}, "values": [{"smiles": "CCN1CCN(S(=O)(=O)c2ccc(C(=O)Nc3sc4c(c3C(N)=O)CCN(CC)C4)cc2)CC1", "hERG current change (%, negative = inhibition) at 10uM": 12.4}, {"smiles": "O=C(CNS(=O)(=O)c1ccc(Cl)cc1)NNC(=O)c1cccnc1", "hERG current change (%, negative = inhibition) at 10uM": 20.7}, {"smiles": "COc1ccc(C(CNC(=O)COc2ccccc2C)N2CCCC2)cc1", "note": "(stereo not drawn)", "hERG current change (%, negative = inhibition) at 10uM": -40.8}, {"smiles": "CC(C(=O)N(C)C1CCCCC1)N1CCC(C(N)=O)CC1", "note": "(stereo not drawn)", "hERG current change (%, negative = inhibition) at 10uM": 25}, {"smiles": "Fc1ccc(CNC(=S)Nc2ccc(OC(F)F)cc2)cc1", "hERG current change (%, negative = inhibition) at 10uM": -20.6}, {"smiles": "CC(=O)NNc1nc(-c2ccccc2)c2cc(Br)ccc2n1", "hERG current change (%, negative = inhibition) at 10uM": 5.01}, {"smiles": "COc1ccccc1NC(=O)CCC(=O)O", "hERG current change (%, negative = inhibition) at 10uM": 23.4}, {"smiles": "CN(C)CCCN=Cc1c(O)n(CCc2ccccc2)c(=O)[nH]c1=O", "hERG current change (%, negative = inhibition) at 10uM": -0.99}, {"smiles": "O=C(N/C(=C/c1ccccc1F)C(=O)N1CCCCC1)c1ccccc1", "hERG current change (%, negative = inhibition) at 10uM": 10.1}, {"smiles": "CN(C)CCCNc1ncnc2sc(-c3ccccc3)cc12.O=C(O)C(=O)O", "hERG current change (%, negative = inhibition) at 10uM": -60.2}, {"smiles": "c1ccc2c(c1)CC/C2=N/Nc1nc2ccccc2[nH]1", "hERG current change (%, negative = inhibition) at 10uM": 9.49}, {"smiles": "CCC(C(=O)OCc1csc(CC(=O)Nc2ccccc2C)n1)c1ccccc1", "note": "(stereo not drawn)", "hERG current change (%, negative = inhibition) at 10uM": -6.51}, {"smiles": "COc1ccccc1C(=O)N/C(=C/c1ccc(Br)cc1)C(=O)NCC(=O)O", "hERG current change (%, negative = inhibition) at 10uM": -8.44}, {"smiles": "Cc1ccccc1N1CC(O)(c2ccccc2)[N+]2=C1SCC2.[Br-]", "note": "(stereo not drawn)", "hERG current change (%, negative = inhibition) at 10uM": -19.5}, {"smiles": "CCOc1ccccc1NC(=O)CSc1nnc2ccc(-c3cccnc3)nn12", "hERG current change (%, negative = inhibition) at 10uM": -25.8}, {"smiles": "Cn1c(C(=O)N2CCCC(C(=O)NCc3cccs3)C2)cc2sccc21", "note": "(stereo not drawn)", "hERG current change (%, negative = inhibition) at 10uM": -16.1}, {"smiles": "Cn1nc(-c2ccc(Cl)cc2)c2cc(C(=O)NCCCN3CCCC3)sc21", "hERG current change (%, negative = inhibition) at 10uM": -59.5}, {"smiles": "N=c1c2c3c(sc2nc2n1CCCCC2)CCCC3", "hERG current change (%, negative = inhibition) at 10uM": -45.2}, {"smiles": "C/C=C(\\C)CN1CCN(c2cc(C)ccc2C)CC1", "hERG current change (%, negative = inhibition) at 10uM": 6.08}, {"smiles": "Cc1ccccc1OCC(O)Cn1c2ccccc2c2ccccc21", "note": "(stereo not drawn)", "hERG current change (%, negative = inhibition) at 10uM": 2.67}, {"smiles": "Cn1c(SCc2ccccc2)nnc1-c1ccc2nonc2c1", "hERG current change (%, negative = inhibition) at 10uM": -9.18}, {"smiles": "Cc1c(C(=O)N2CCC(Cc3ccccc3)CC2)sc2ncnc(N3CCC(C)CC3)c12", "hERG current change (%, negative = inhibition) at 10uM": 8.19}, {"smiles": "CC(C)[C@H](NC(=O)C1CCN(S(=O)(=O)c2ccccc2)CC1)C(=O)NCc1ccccc1", "hERG current change (%, negative = inhibition) at 10uM": 10.2}, {"smiles": "Cc1ccc(-c2csc3nnc(SCC(=O)N4CCN(Cc5ccccc5)CC4)n23)cc1", "hERG current change (%, negative = inhibition) at 10uM": -55.3}, {"smiles": "c1cc(-c2nnn(CCOCCn3nnc(-c4ccncc4)n3)n2)ccn1", "hERG current change (%, negative = inhibition) at 10uM": -0.329}, {"smiles": "O=C(NCCC1=CCCCC1)c1cccc2c1C(=O)N(C1CCCCC1)C2", "hERG current change (%, negative = inhibition) at 10uM": 9.87}, {"smiles": "Cc1ccc(Nc2cc(C)nc3ccc(C)cc23)cc1", "hERG current change (%, negative = inhibition) at 10uM": -37.9}, {"smiles": "Cc1cccc(-c2noc(CNC(=O)Nc3ccc(F)cc3)n2)c1", "hERG current change (%, negative = inhibition) at 10uM": 8.56}, {"smiles": "Cc1ccc(S(=O)(=O)N(C)c2ccc(OCC(=O)N3CCCC(C(F)(F)F)C3)cc2)cc1", "note": "(stereo not drawn)", "hERG current change (%, negative = inhibition) at 10uM": -39.9}, {"smiles": "Cn1c(=O)oc2cc(S(=O)(=O)NCCC(=O)NCCc3ccccc3)ccc21", "hERG current change (%, negative = inhibition) at 10uM": 1.29}, {"smiles": "Cc1ccc(S(=O)(=O)NCC(=O)OCC(=O)c2cccs2)cc1", "hERG current change (%, negative = inhibition) at 10uM": 0.259}, {"smiles": "O=C(CC1N=C2c3ccccc3N=C(SCc3ccccc3Cl)N2C1=O)NCc1ccco1", "note": "(stereo not drawn)", "hERG current change (%, negative = inhibition) at 10uM": -47}, {"smiles": "Cc1ccc(S(=O)(=O)N2N=C3CCCCC3C2(O)C(F)(F)F)cc1", "note": "(stereo not drawn)", "hERG current change (%, negative = inhibition) at 10uM": 4.99}, {"smiles": "CN1CCc2c(sc(N)c2C(N)=O)C1", "hERG current change (%, negative = inhibition) at 10uM": 6.59}, {"smiles": "CCN1CCc2c(sc(NC(=O)c3ccc(C(=O)c4ccccc4)cc3)c2C(N)=O)C1.Cl", "hERG current change (%, negative = inhibition) at 10uM": -55.4}, {"smiles": "CCN(Cc1ccccc1)C(=O)COC(=O)c1cc(=O)[nH]c2ccccc12", "hERG current change (%, negative = inhibition) at 10uM": -4.27}, {"smiles": "O=C(NC1CCCCC1)N1CCN(c2ccccc2)CC1", "hERG current change (%, negative = inhibition) at 10uM": -0.0694}, {"smiles": "CCN(CC(=O)NCc1ccc(Cl)cc1)C(=O)CCc1ccccc1O", "hERG current change (%, negative = inhibition) at 10uM": -54.1}, {"smiles": "COCCn1c(CN(Cc2ccccc2)Cc2ccccc2)nc2c1c(=O)n(C)c(=O)n2C", "hERG current change (%, negative = inhibition) at 10uM": -62.8}, {"smiles": "COC(=O)[C@@H]1Cc2c([nH]c3ccccc23)C(C)(C)N1C(=O)CCl", "hERG current change (%, negative = inhibition) at 10uM": 3.24}, {"smiles": "O=C(CCS(=O)(=O)c1cccs1)N1CCCC1", "hERG current change (%, negative = inhibition) at 10uM": 3.18}, {"smiles": "Cc1cccc(-n2c(SCC(N)=O)nnc2-c2ccccn2)c1C", "hERG current change (%, negative = inhibition) at 10uM": 1.28}, {"smiles": "CN(CC(=O)NCc1cccs1)S(=O)(=O)c1cccc2nsnc12", "hERG current change (%, negative = inhibition) at 10uM": 0.981}, {"smiles": "Cn1cnnc1SCC(=O)NN(c1ccccc1)c1ccccc1", "hERG current change (%, negative = inhibition) at 10uM": 28.6}, {"smiles": "CC(C)OC(=O)c1c(N)n(Cc2ccco2)c2nc3ccccc3nc12", "hERG current change (%, negative = inhibition) at 10uM": -31.4}]}]}
